Experimental data reported in PubChem BioAssay.
Calls of active or inactive are those of the source. Unless noted, the rule behind the calls is not given here.

Legend:
[1] = compounds binding Alexa647 anti-His antibody – biochemical, small-molecule microarray, 635 nm fluorescence, artefact control for SMM control protein annotation, primary screen (AID 1128); conditions: higher = more signal;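 note: score merges feature fluorescence with signal-to-noise for each printed compound spot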
[2] = system: Human papillomavirus type 1a E7 protein (residues 1-88); experiment: HPV1a E7 small-molecule binders, primary screen, biochemical, small-molecule microarray, residues 1-88, 635 nm (AID 1129); conditions: small-molecule microarray binding, fluorescence 635 nm; higher = more signal
[3] = target: Focal adhesion kinase 1 (Homo sapiens) (UniProt Q05397); experiment: PTK2 protein binding on printed compound slides – biochemical, small-molecule microarray, 635/667 nm fluorescence, BSA, DTT, primary screen (AID 1130); conditions: 635 nm fluorescence, higher = more signal;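 note: composite of spot emission at 667 nm and signal to noise over triplicate slides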
Sequence of Focal adhesion kinase 1 (Homo sapiens) (Q05397 whole entry, looked up): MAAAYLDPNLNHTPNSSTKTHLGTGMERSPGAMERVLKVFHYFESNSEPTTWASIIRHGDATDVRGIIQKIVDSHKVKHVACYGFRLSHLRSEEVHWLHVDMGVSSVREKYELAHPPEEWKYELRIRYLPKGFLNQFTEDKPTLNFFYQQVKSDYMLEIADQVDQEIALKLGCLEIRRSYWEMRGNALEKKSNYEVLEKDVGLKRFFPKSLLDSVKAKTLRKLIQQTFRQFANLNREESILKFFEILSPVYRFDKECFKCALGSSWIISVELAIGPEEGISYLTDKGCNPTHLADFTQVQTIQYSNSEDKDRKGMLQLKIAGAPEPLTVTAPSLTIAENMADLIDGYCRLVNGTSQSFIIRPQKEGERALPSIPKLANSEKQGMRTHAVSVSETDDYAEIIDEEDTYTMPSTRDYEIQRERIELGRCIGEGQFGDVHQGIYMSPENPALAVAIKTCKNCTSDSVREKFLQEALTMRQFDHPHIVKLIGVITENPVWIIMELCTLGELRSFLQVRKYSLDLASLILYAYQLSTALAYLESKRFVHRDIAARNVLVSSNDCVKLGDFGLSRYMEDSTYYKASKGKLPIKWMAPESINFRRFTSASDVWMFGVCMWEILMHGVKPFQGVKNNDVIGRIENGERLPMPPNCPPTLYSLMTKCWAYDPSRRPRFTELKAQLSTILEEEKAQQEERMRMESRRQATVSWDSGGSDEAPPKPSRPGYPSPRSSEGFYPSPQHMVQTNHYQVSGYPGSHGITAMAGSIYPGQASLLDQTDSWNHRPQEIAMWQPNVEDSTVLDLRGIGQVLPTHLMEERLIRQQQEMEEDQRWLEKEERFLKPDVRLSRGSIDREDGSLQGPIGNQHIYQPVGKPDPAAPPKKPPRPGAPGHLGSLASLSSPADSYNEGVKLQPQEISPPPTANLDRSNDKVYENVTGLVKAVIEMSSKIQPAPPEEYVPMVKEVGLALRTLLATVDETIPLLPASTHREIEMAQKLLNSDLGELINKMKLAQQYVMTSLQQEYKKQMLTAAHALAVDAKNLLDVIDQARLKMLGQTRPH

[4] = system: Fibrinogen (Alexa647-labelled); experiment: Alexa647-fibrinogen binding to printed small molecules – biochemical, small-molecule microarray, 635/667 nm fluorescence, artefact control for SMM control-protein annotation, profiling panel (AID 1131); conditions: fibrinogen-A647 binding fluorescence, higher = more signal;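 note: z-score merges 667 nm fluorescence with per-spot signal-to-noise over triplicate slides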
[5] = target: Follistatin (Homo sapiens) (UniProt P19883); experiment: FST protein binding to printed compounds – biochemical, small-molecule microarray, 635/667 nm fluorescence, primary screen (AID 1132); conditions: 635 nm fluorescence, higher = more signal
Sequence of Follistatin (Homo sapiens) (P19883 whole entry, looked up): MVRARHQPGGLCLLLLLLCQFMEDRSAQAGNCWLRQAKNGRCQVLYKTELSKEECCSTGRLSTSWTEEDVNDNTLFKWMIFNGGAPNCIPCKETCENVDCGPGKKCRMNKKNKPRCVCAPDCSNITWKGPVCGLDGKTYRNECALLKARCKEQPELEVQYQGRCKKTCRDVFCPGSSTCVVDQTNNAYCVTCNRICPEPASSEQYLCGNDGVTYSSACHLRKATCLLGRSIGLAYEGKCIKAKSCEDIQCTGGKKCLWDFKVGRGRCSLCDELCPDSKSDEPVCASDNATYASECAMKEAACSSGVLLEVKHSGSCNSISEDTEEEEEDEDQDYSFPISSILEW

[6] = target: Fibroblast growth factor 2 (Homo sapiens) (UniProt P09038); experiment: basic fibroblast growth factor binding to printed compounds – biochemical, small-molecule microarray, 635/667 nm fluorescence, primary screen (AID 1133); conditions: FGF2, fluorescence 635/667, higher = more signal
Sequence of Fibroblast growth factor 2 (Homo sapiens) (P09038 whole entry, looked up): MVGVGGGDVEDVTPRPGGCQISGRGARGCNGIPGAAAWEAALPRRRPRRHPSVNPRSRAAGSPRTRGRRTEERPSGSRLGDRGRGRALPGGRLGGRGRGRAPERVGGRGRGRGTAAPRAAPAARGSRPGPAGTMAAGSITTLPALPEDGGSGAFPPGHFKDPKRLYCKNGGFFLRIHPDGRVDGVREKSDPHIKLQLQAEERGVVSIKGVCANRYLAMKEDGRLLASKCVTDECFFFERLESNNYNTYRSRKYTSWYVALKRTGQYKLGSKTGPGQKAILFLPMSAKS

[7] = JC-1 mitochondrial potential readout, lung cancer cells – cell-based, A549, JC-1 fluorescence, basal, 24 h, 100 nL, profiling panel (AID 1138); conditions: higher = more signal;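 note: A549 lung adenocarcinoma cells under basal conditions with no added stimulus; test concentration not given here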
Lefty1 = Lefty1 protein binding to printed compounds – biochemical, small-molecule microarray, 635/667 nm fluorescence, primary screen (AID 1139); conditions: fluorescence 635/667, higher = more signal
[8] = system: wheat germ agglutinin (Triticum aestivum), Alexa647-labelled; experiment: Alexa647-WGA lectin binding to printed small molecules – biochemical, small-molecule microarray, 635/667 nm fluorescence, artefact control for SMM control-protein annotation, profiling panel (AID 1140); conditions: WGA-A647 binding, 635 nm fluorescence, higher = more signal;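 note: score merges 667 nm feature emission with signal to noise over triplicate slides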
[9] = target: Luciferin 4-monooxygenase (Photinus pyralis) (UniProt P08659); experiment: inhibition of purified Photinus pyralis luciferase – biochemical, luminescence, purified enzyme, 2006 set, primary screen (AID 1141); conditions: purified firefly luciferase, SteadyGlo luminescence, 30 min; higher = more signal, called active from +8 up or from −8 down;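 note: cell-free assay with purified firefly luciferase at 100 ng per well in PBS; test concentration not given here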
Sequence of Luciferin 4-monooxygenase (Photinus pyralis) (P08659 whole entry, looked up): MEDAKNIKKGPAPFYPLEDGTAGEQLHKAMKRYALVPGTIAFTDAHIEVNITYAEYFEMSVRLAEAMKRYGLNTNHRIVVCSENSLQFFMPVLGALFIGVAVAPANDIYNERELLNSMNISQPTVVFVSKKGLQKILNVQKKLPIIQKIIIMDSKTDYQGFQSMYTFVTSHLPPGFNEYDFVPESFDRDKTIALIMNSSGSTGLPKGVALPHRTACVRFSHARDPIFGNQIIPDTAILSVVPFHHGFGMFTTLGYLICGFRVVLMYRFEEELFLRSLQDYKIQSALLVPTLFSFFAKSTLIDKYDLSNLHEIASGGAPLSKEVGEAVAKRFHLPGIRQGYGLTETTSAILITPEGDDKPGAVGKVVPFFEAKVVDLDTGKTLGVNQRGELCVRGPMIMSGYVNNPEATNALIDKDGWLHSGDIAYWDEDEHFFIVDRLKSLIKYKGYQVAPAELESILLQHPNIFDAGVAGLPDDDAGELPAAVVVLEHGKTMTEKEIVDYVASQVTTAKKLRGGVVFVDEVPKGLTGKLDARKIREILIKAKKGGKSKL

[10] = system: Wnt5a (protein binding on small-molecule microarray); experiment: small molecules binding Wnt5a protein – biophysical, small-molecule microarray, 635/667 nm fluorescence, primary screen (AID 1142); conditions: 635 nm fluorescence, higher = more signal;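 note: fluorescence read at 667 nm with signal to noise per printed feature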
[11] = ATP-based viability of Huh7 replicon cells – cell-based, CellTiter-Glo luminescence, basal, 48 h, cytotoxicity control for HCV replication inhibitor project, primary screen (AID 1143); conditions: higher = more signal, called active from +8 up or from −8 down;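 note: Huh7 hepatoma cells carrying a hepatitis C replication reporter with no stimulus; test concentration not given here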
[12] = Pseudomonas biofilm growth suppression – PAO1 strain, BacTiter-Glo luminescence, LB-PBS, primary screen (AID 1144); conditions: P. aeruginosa PAO1 biofilm, 12 h, higher = more signal
[13] = basal CRE-LacZ reporter activity in PC12 – cell-based, unstimulated, primary screen (AID 1145); conditions: no forskolin, luminescence, 4.5 h, higher = more signal, called active from +8 up or from −8 down
[14] = forskolin-driven CRE-LacZ activity in PC12 – cell-based, CRE-LacZ reporter, forskolin-stimulated, primary screen (AID 1146); conditions: luminescence, 4.5 h, higher = more signal, called active from +8 up or from −8 down;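 note: PC12 cells with 6xCRE LacZ reporter stimulated by forskolin 10 µM; beta-galactosidase reporter signal reflecting CREB driven transcription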
[15] = target: Streptavidin (Streptomyces avidinii) (UniProt P22629); experiment: compounds binding control protein streptavidin – biophysical, small-molecule microarray, 635/667 nm fluorescence, artefact control for SMM compound annotation, primary screen (AID 1147); conditions: higher = more signal;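 note: signal reflects streptavidin binding to arrayed compounds as a control protein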
Sequence of Streptavidin (Streptomyces avidinii) (P22629 whole entry, looked up): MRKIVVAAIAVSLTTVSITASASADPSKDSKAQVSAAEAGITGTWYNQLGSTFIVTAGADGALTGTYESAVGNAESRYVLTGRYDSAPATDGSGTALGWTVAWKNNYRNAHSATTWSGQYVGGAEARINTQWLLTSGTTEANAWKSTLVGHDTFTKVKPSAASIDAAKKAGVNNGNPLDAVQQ

[16] = probe aInhba binding on compound microarray – biochemical, small-molecule microarray, 635/667 nm fluorescence, primary screen (AID 1148); conditions: higher = more signal;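 note: score merges 667nm spot fluorescence with signal-to-noise for antibody binding to printed compounds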
Torsin-1A (Homo sapiens) [17] = target: Torsin-1A (Homo sapiens) (UniProt O14656); experiment: TOR1A wild-type binding on microarray – cell lysate, small-molecule microarray, lysate, 635/667 nm, primary screen (AID 1149); conditions: COS7 hTOR1A-WT lysate, 635 nm fluorescence, higher = more signal
Sequence of Torsin-1A (Homo sapiens) (O14656 whole entry, looked up): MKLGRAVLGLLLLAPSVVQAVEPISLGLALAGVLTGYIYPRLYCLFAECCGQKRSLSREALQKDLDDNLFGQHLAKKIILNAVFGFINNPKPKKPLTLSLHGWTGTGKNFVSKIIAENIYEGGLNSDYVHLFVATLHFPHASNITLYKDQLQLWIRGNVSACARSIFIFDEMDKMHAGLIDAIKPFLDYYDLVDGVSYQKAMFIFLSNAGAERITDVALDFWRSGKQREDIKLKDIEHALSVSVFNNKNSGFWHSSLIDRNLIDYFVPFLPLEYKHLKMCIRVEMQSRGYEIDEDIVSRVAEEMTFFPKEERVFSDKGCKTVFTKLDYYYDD

Torsin-1A (Homo sapiens) [18] = target: Torsin-1A (Homo sapiens) (UniProt O14656); experiment: torsin A mutant lysate binding on microarrays – cell lysate, small-molecule microarray, COS7 lysate, 635/667 nm fluorescence, primary screen (AID 1150); conditions: COS7 hTOR1A mutant lysate, 635 nm fluorescence, higher = more signal;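 note: score pools 667 nm emission and signal to noise measuring lysate protein binding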
[19] = system: Sonic hedgehog protein (Shh); experiment: Sonic hedgehog microarray binding compounds – biochemical, small-molecule microarray, 635/667 nm fluorescence, primary screen (AID 1151); conditions: 635 nm fluorescence, higher = more signal;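 note: Shh protein binding to compounds spotted on small-molecule microarray slides; score combines spot fluorescence intensity with signal-to-noise across triplicate slides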

## COC(=O)[C@@]1(Cc2ccccc2)[C@H]2c3cc(C(=O)N4CCCC4)n(C[C@H](O)CO)c3C[C@H]2CN1C(=O)c1ccccc1
[1]
  composite z-score: 1.39
[2]
  composite z-score: 0.926
[3]
  composite z-score: 1.62
[4]
  composite z-score: -0.455
[5]
  composite z-score: -0.326
[6]
  composite z-score: -0.978
[7]
  z-score: 0.577
Lefty1
  composite z-score: -0.554
[8]
  composite z-score: 1.18
[9]
  z-score: 1.22 (inactive)
[10]
  composite z-score: -0.303
[11]
  z-score: 0.0728 (inactive)
[12]
  z-score: -0.367 (inactive)
[13]
  z-score: 0.39 (inactive)
[14]
  z-score: 0.881 (inactive)
[15]
  composite z-score: 1.29
[16]
  composite z-score: 0.163
Torsin-1A (Homo sapiens) [17]
  composite z-score: 0.677
Torsin-1A (Homo sapiens) [18]
  composite z-score: 1.4
[19]
  composite z-score: 0.139

## O=C(NC1CC1)[C@@H]1c2ccccc2C(=O)N(Cc2ccccc2)[C@H]1c1ccc(CO)cc1
[1]
  composite z-score: 0.522
[2]
  composite z-score: 0.802
[3]
  composite z-score: -0.747
[4]
  composite z-score: 0.497
[5]
  composite z-score: 0.665
[6]
  composite z-score: 0.483
[7]
  z-score: 2.09
Lefty1
  composite z-score: 0.626
[8]
  composite z-score: 0.905
[9]
  z-score: 0.017 (inactive)
[10]
  composite z-score: 0.336
[11]
  z-score: -0.878 (inactive)
[12]
  z-score: -0.55 (inactive)
[13]
  z-score: -0.825 (inactive)
[14]
  z-score: -1.22 (inactive)
[15]
  composite z-score: -0.928
[16]
  composite z-score: 0.0111
Torsin-1A (Homo sapiens) [17]
  composite z-score: -0.892
Torsin-1A (Homo sapiens) [18]
  composite z-score: -0.665
[19]
  composite z-score: 0.443

## C=C(CCCC)/C(=C/C[C@@H](OC(C)=O)c1ccc(CO)o1)c1cc(C(=O)OC)ccc1OC
[1]
  composite z-score: 0.746
[2]
  composite z-score: 0.961
[3]
  composite z-score: 0.506
[4]
  composite z-score: 0.715
[5]
  composite z-score: 1.33
[6]
  composite z-score: 1.17
[7]
  z-score: 0.522
Lefty1
  composite z-score: 1.22
[8]
  composite z-score: 0.454
[9]
  z-score: -2.87 (inactive)
[10]
  composite z-score: 0.259
[11]
  z-score: 0.0294 (inactive)
[12]
  z-score: -0.504 (inactive)
[13]
  z-score: 3.68 (inactive)
[14]
  z-score: 2.34 (inactive)
[15]
  composite z-score: 0.498
[16]
  composite z-score: -0.0405
Torsin-1A (Homo sapiens) [17]
  composite z-score: 0.436
Torsin-1A (Homo sapiens) [18]
  composite z-score: 0.371
[19]
  composite z-score: 2.15

## COc1ccc([Si](C)(C)[C@@H]2[C@@H](CCO)O[C@]3(C(=O)N(Cc4cccc(N5C(=O)c6ccccc6Oc6ccccc65)c4)c4ccccc43)[C@H]2C)cc1
[1]
  composite z-score: 0.106
[2]
  composite z-score: 0.502
[3]
  composite z-score: 0.121
[4]
  composite z-score: -0.0703
[5]
  composite z-score: -0.672
[6]
  composite z-score: -0.559
[7]
  z-score: -0.368
Lefty1
  composite z-score: 0.135
[8]
  composite z-score: 0.413
[9]
  z-score: -1.26 (inactive)
[10]
  composite z-score: -0.193
[11]
  z-score: -5.77 (inactive)
[12]
  z-score: -1.34 (inactive)
[13]
  z-score: 6.17 (inactive)
[14]
  z-score: 0.291 (inactive)
[15]
  composite z-score: -0.313
[16]
  composite z-score: -0.251
Torsin-1A (Homo sapiens) [17]
  composite z-score: -0.133
Torsin-1A (Homo sapiens) [18]
  composite z-score: -0.548
[19]
  composite z-score: -0.264
